Experimental data from PubChem BioAssay (NCATS).
Inconclusive results are not listed. More than one record can exist for a structure, and the calls need not agree. Calls of active or inactive are those of the source. Calls follow the shape of the dose curve; as a rule, active = well fitted curve in the direction sought with a large enough effect; inconclusive = small, poorly fitted or top-dose-only effect, or another doubt; inactive = no such curve, though single readings can be large; an effect the other way counts as inactive or inconclusive.

Key:
UISO = assay: qHTS assay to identify novel small-molecules to repurpose for Merkel cell carcinoma treatment (AID 1296009); details: MCC and control cell lines, CellTiter-Glo viability, 72 h; series mostly up to 46 µM; also: nearly all actives have a fitted effect of over 60% in size
Outline: (§1)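 Dose-response viability screen; 72 hr exposure at 37 degree celsius; CellTiter-Glo added, 10 min room temperature, luminescence read; RLUs scaled between no-cell and DMSO wells.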

C33A = assay: Primary qHTS to identify gynecologic anti-cancer compounds using libraries of approved drugs and bioactive compounds (AID 1345084); details: Gynecologic cancer cell panel viability, ATPlite luminescence, 48 h; series mostly up to 57.5 µM; also: nearly all actives have a fitted effect of over 55% in size
Outline: (§2)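 Cell viability after 48 h drug treatment, ATPlite luminescence readout; five doses.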

CASKI = assay: as above; details: Gynecologic cancer cell panel viability, ATPlite luminescence, 48 h; series mostly up to 57.5 µM
Outline: as §2

HeLa = assay: as above; details: Gynecologic cancer cell panel viability, ATPlite luminescence, 48 h; series mostly up to 57.5 µM
Outline: as §2

Hek293T = assay: as above; details: Gynecologic cancer cell panel viability, ATPlite luminescence, 48 h, control line for the selectivity index; series mostly up to 57.5 µM
Outline: as §2

JEG-3 = assay: as above; details: Gynecologic cancer cell panel viability, ATPlite luminescence, 48 h; series mostly up to 57.5 µM
Outline: as §2

OV90 = assay: as above; details: Gynecologic cancer cell panel viability, ATPlite luminescence, 48 h; series mostly up to 57.5 µM
Outline: as §2

CAOV3 = assay: as above; details: Gynecologic cancer cell panel viability, ATPlite luminescence, 48 h; series mostly up to 57.5 µM
Outline: as §2

Es-2 = assay: as above; details: Gynecologic cancer cell panel viability, ATPlite luminescence, 48 h; series mostly up to 57.5 µM
Outline: as §2

WaGa = assay: qHTS assay to identify novel small-molecules to repurpose for Merkel cell carcinoma treatment (AID 1296009); details: MCC and control cell lines, CellTiter-Glo viability, 72 h; series mostly up to 46 µM; also: nearly all actives have a fitted effect of over 60% in size
Outline: as §1
% is scaled to controls: 0 for no effect and ±100 for the full control effect; potency is read from the fitted curve at half-maximal effect.

CCCSS/C(CCO)=C(\C)N(C=O)Cc1cnc(C)nc1N
active: Potency (UISO) 29.9 µM
inactive: Potency (C33A) | Potency (CASKI) | Potency (HeLa) | Potency (Hek293T) | Potency (JEG-3) | Potency (OV90)

Cc1c(C)n(CCN(C)C)c2ccc(C(=O)OCCN(C)C)cc12
inactive: Potency (UISO) | Potency (C33A) | Potency (CAOV3) | Potency (CASKI) | Potency (Es-2) | Potency (HeLa) | Potency (Hek293T) | Potency (JEG-3)

CCOC(=O)COc1ccc2c(C)c(CCN(CC)CC)c(=O)oc2c1Cl
inactive: Potency (UISO) | Potency (C33A) | Potency (CAOV3) | Potency (CASKI) | Potency (HeLa) | Potency (Hek293T) | Potency (JEG-3) | Potency (OV90)

C=C1C[C@H]2[C@@H]3C=C(C)C4=CC(=O)CC[C@]4(C)[C@H]3CC[C@]2(C)[C@@]1(OC(C)=O)C(C)=O
inactive: Potency (UISO) | Potency (C33A) | Potency (CAOV3) | Potency (CASKI) | Potency (Es-2) | Potency (HeLa) | Potency (Hek293T) | Potency (JEG-3) | Potency (OV90)

CCCCC(CC)CN=C(N)NC(N)=NCCCCCCN=C(N)NC(N)=NCC(CC)CCCC (stereo not given)
active: Potency (UISO) 1.88 µM | Potency (WaGa) 2.66 µM | Potency (HeLa) 17.8 µM | Potency (OV90) 20 µM

C[C@H]1C[C@H]2[C@@H]3CCC4=CC(=O)C=C[C@]4(C)[C@@]3(Cl)[C@@H](O)C[C@]2(C)[C@@]1(O)C(=O)CO
inactive: Potency (UISO) | Potency (WaGa) | Potency (C33A) | Potency (CASKI) | Potency (Es-2) | Potency (HeLa) | Potency (Hek293T) | Potency (JEG-3) | Potency (OV90)

CCOc1ccc2nc3cc(N)ccc3c(N)c2c1
active: Potency (UISO) 8.41 µM | Potency (WaGa) 2.11 µM
inactive: Potency (Es-2) | Potency (HeLa)

CO/N=C1\CN(c2nc3c(cc2F)c(=O)c(C(=O)O)cn3C2CC2)CC1CN (stereo not given)
inactive: Potency (UISO) | Potency (WaGa) | Potency (CASKI) | Potency (Es-2) | Potency (HeLa) | Potency (Hek293T) | Potency (JEG-3) | Potency (OV90)

O=c1c(-c2ccccc2)c1-c1ccccc1
active: Potency (UISO) 26.6 µM | Potency (WaGa) 18.8 µM
inactive: Potency (HeLa) | Potency (JEG-3)

CC(C)(C)CC(C)(C)c1ccc(OCCOCC[N+](C)(C)Cc2ccccc2)cc1
25.1 µM (active) and inactive: Potency (CAOV3)
inactive: Potency (Es-2) | Potency (HeLa) | Potency (Hek293T) | Potency (JEG-3)
active: Potency (UISO) 8.41 µM | Potency (WaGa) 1.5 µM | Potency (CASKI) 10 µM

CC(=O)Oc1ccc2c(c1)CC[C@@H]1[C@@H]2CC[C@]2(C)[C@@H](O)CC[C@@H]12
active: Potency (HeLa) 6.31 µM
inactive: Potency (C33A) | Potency (CAOV3) | Potency (CASKI) | Potency (Es-2) | Potency (Hek293T) | Potency (JEG-3) | Potency (OV90)

COc1c(C)c2c(c(O)c1C/C=C(\C)CCC(=O)O)C(=O)OC2
inactive: Potency (CAOV3) | Potency (JEG-3)
active: Potency (WaGa) 0.531 µM | Potency (Es-2) 2.82 µM

O=C(OCC(O)CO)c1ccccc1Nc1ccnc2cc(Cl)ccc12 (stereo not given)
inactive: Potency (C33A) | Potency (CAOV3) | Potency (CASKI) | Potency (Es-2) | Potency (HeLa) | Potency (Hek293T) | Potency (JEG-3) | Potency (OV90)

CN(C/C=C/c1ccccc1)Cc1cccc2ccccc12
inactive: Potency (WaGa) | Potency (C33A) | Potency (CAOV3) | Potency (CASKI) | Potency (Es-2) | Potency (HeLa) | Potency (JEG-3) | Potency (OV90)

CC(=O)N(O)CCCCCNC(=O)CCC(=O)N(O)CCCCCNC(=O)CCC(=O)N(O)CCCCCN
inactive: Potency (CASKI) | Potency (HeLa)
active: Potency (WaGa) 10.6 µM | Potency (OV90) 6.31 µM

CN1CCCC(CC2c3ccccc3Sc3ccccc32)C1 (stereo not given)
active: Potency (UISO) 23.7 µM
inactive: Potency (CASKI) | Potency (Es-2) | Potency (HeLa) | Potency (Hek293T) | Potency (JEG-3)

C[C@]12CC[C@@H]3c4ccc(O)cc4CC[C@H]3[C@@H]1C[C@@H](O)[C@@H]2O
inactive: Potency (C33A) | Potency (CAOV3) | Potency (CASKI) | Potency (Es-2) | Potency (Hek293T) | Potency (JEG-3) | Potency (OV90)
active: Potency (HeLa) 31.6 µM

CCN(CC)CCOc1ccc(C(O)(Cc2ccc(Cl)cc2)c2ccc(C)cc2)cc1 (stereo not given)
active: Potency (WaGa) 18.8 µM | Potency (OV90) 17.8 µM
inactive: Potency (HeLa) | Potency (JEG-3)

OC[C@H]1O[C@@H](n2cnc3c(=S)nc[nH]c32)[C@H](O)[C@@H]1O
active: Potency (WaGa) 0.237 µM | Potency (C33A) 7.94 µM | Potency (CASKI) 2.24 µM | Potency (Es-2) 3.55 µM | Potency (HeLa) 3.16 µM | Potency (Hek293T) 10 µM | Potency (JEG-3) 2.51 µM | Potency (OV90) 8.91 µM
inactive: Potency (CAOV3)

C#C[C@]1(O)CC[C@H]2[C@@H]3CCc4cc(OC5CCCC5)ccc4[C@H]3CC[C@@]21C
active: Potency (OV90) 20 µM
inactive: Potency (C33A) | Potency (CAOV3) | Potency (CASKI) | Potency (Es-2) | Potency (HeLa) | Potency (Hek293T) | Potency (JEG-3)

COC(=O)C1=C(C)NC(C)=C(C(=O)O[C@@H]2CCCN(Cc3ccccc3)C2)[C@@H]1c1cccc([N+](=O)[O-])c1
active: Potency (WaGa) 26.6 µM
inactive: Potency (C33A) | Potency (CAOV3) | Potency (CASKI) | Potency (Es-2) | Potency (HeLa) | Potency (Hek293T) | Potency (JEG-3) | Potency (OV90)

CCCCOc1ccc(C(=O)CCN2CCCCC2)cc1
active: Potency (WaGa) 23.7 µM
inactive: Potency (C33A) | Potency (CASKI) | Potency (HeLa) | Potency (JEG-3) | Potency (OV90)

Nc1ccc(/C=C/c2ccc(N)cc2S(=O)(=O)O)c(S(=O)(=O)O)c1
inactive: activity change, negative = cytotoxicity (C33A) -2.85% [at 0.462 µM] | activity change, negative = cytotoxicity (CAOV3) -5.63% [at 0.462 µM] | activity change, negative = cytotoxicity (CASKI) -23.3% [at 0.462 µM] | activity change, negative = cytotoxicity (Es-2) 1.34% [at 0.462 µM] | activity change, negative = cytotoxicity (HeLa) 9.69% [at 0.462 µM] | activity change, negative = cytotoxicity (Hek293T) 4.03% [at 0.462 µM] | activity change, negative = cytotoxicity (JEG-3) -1.28% [at 0.462 µM] | activity change, negative = cytotoxicity (OV90) 2.33% [at 0.462 µM]

CCN(CC)CCNC(=O)COc1ccc(Cl)cc1
inactive: Potency (C33A) | Potency (CAOV3) | Potency (CASKI) | Potency (Es-2) | Potency (HeLa) | Potency (Hek293T) | Potency (JEG-3) | Potency (OV90)

COc1cc(-c2ccc(=O)[nH]n2)ccc1OC(F)F
inactive: Potency (WaGa) | Potency (C33A) | Potency (CAOV3) | Potency (CASKI) | Potency (Es-2) | Potency (Hek293T) | Potency (JEG-3) | Potency (OV90)
